The full data set covers some 8,800 targets. This sample favours those with a hit. About 0.5% of all pairs of compound and target were hits. Unmarked numbers belong to inactive results.
Key:
Test in all cases: log2 fold change, soluble protein after heating vs DMSO (PISA); higher = thermal stabilisation; K562 lysate, 10 uM; active = over 0.2 and 3.5 SD of the protein, either way, in both replicates (recomputed)
[1] = compound: C1=CC=C(C=C1)[C@H](COC2=CC3=C(C=C2)NC(=O)N3)NC(=O)C4=CC=CN(C4=O)CC5=CC(=C(C=C5)F)F
In short: (§1)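 Thermal stability, expressed as log-two fold change relative to solvent controls, is given from duplicates. Crude K562 extract in PBS pH 7.4 with 1 mM MgCl2, at 1 mg/mL protein, was treated with 10 μM compound for 30 min and heated in aliquots for 3 min across 48°C-58°C. After pooling, adjustment to 0.5% NP-40 at 4°C and centrifugation at 21,000xg for 90 min, supernatant protein was measured by TMTpro 16plex LC-MS/MS with channel sums equalised.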

[2] = compound: CC1=C(SC2=C1C(=N[C@H](C3=NN=C(N32)C)CC(=O)N)C4=CC=C(C=C4)Cl)C
In short: as §1

[3] = compound: CC1=C2C(=CC=C1)N=C(N(C2=O)C3=CC=CC=C3C)CN4C=NC5=C(N=CN=C54)N
In short: as §1

[4] = compound: Cc1sc2c(c1C)C(c1ccc(Cl)cc1)=N[C@@H](CC(=O)OC(C)(C)C)c1nnc(C)n1-2
In short: as §1

[5] = compound: c1ccc([C@@H]2C[C@H]2NC2CCNCC2)cc1
In short: as §1

Chain of UniProt Q9Y287 (Q9Y287 whole entry, looked up): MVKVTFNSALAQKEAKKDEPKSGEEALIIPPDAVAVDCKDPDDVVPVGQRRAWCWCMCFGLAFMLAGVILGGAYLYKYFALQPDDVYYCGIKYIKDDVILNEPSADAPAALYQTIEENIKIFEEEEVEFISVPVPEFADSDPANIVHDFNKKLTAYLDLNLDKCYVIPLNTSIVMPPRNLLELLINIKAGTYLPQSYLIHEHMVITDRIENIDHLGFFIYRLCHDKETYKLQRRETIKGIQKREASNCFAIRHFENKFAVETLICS
Chain of UniProt Q6AI08 (Q6AI08 whole entry, looked up): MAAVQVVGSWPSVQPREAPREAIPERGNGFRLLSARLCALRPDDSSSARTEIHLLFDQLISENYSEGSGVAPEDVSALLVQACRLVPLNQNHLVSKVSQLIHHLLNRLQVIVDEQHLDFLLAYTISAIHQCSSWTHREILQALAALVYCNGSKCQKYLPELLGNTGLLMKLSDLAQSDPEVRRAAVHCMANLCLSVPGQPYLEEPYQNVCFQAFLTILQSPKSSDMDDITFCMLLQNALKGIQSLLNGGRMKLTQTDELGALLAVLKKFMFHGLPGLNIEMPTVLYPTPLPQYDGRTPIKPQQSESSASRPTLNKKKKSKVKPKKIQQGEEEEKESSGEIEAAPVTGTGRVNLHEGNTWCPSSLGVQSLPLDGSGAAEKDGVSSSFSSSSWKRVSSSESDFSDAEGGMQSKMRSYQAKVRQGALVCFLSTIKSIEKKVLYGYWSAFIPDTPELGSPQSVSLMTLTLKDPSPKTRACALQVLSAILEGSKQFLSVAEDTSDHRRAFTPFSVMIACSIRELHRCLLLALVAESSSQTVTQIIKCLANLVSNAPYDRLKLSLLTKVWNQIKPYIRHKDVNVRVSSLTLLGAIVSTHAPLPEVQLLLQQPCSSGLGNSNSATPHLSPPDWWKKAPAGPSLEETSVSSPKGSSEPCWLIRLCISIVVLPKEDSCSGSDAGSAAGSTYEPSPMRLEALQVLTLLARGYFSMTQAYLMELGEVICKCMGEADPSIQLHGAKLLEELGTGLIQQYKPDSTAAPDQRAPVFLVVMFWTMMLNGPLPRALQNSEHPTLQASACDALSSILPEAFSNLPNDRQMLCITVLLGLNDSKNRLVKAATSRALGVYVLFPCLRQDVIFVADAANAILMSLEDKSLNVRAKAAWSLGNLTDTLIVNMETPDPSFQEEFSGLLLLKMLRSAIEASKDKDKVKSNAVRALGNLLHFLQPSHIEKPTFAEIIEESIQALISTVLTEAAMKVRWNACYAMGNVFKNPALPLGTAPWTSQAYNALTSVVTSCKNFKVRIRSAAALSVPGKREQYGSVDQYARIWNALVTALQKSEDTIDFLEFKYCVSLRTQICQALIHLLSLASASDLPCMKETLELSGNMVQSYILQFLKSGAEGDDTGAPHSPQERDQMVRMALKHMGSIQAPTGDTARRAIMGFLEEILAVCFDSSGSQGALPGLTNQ
Chain of UniProt Q9Y5Q9 (Q9Y5Q9 whole entry, looked up): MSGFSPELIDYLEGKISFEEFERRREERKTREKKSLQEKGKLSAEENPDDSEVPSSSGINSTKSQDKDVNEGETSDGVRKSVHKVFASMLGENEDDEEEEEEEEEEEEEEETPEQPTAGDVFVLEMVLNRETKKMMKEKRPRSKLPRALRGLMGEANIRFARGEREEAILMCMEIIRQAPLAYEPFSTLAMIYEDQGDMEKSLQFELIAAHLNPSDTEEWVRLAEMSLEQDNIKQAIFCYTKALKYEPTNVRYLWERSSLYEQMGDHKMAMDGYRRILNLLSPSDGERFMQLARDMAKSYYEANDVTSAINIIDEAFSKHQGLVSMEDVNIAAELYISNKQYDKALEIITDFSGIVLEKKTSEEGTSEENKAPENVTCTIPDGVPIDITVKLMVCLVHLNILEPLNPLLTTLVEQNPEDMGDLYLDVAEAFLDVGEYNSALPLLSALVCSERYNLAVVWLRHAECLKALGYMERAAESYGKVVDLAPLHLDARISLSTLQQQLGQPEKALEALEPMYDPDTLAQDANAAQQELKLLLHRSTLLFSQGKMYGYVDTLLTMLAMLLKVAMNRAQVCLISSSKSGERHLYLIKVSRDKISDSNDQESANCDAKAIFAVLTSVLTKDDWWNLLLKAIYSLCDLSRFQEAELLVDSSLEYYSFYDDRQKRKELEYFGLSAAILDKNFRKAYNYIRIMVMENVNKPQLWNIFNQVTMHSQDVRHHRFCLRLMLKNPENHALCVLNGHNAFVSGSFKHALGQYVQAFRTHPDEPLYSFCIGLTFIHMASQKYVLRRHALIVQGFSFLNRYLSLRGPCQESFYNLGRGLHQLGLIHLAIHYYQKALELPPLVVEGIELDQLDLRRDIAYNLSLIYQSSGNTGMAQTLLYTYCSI
Chain of UniProt Q9Y6M1 (Q9Y6M1 whole entry, looked up): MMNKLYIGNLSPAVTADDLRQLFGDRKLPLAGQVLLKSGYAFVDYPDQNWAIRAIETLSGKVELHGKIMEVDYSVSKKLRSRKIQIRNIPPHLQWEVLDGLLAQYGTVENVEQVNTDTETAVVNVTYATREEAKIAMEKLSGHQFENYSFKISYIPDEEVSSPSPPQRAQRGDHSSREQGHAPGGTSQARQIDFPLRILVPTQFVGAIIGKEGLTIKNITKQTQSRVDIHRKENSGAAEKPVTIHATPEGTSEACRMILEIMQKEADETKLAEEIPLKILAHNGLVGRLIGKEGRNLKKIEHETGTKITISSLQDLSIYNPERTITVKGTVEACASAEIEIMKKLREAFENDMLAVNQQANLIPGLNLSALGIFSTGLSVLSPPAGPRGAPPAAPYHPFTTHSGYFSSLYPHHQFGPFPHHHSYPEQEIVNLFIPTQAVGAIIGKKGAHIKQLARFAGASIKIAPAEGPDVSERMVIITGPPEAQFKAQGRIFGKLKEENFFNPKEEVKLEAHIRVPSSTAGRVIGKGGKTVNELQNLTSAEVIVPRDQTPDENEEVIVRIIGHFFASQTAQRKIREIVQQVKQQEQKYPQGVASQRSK
Chain of UniProt P23677 (P23677 whole entry, looked up): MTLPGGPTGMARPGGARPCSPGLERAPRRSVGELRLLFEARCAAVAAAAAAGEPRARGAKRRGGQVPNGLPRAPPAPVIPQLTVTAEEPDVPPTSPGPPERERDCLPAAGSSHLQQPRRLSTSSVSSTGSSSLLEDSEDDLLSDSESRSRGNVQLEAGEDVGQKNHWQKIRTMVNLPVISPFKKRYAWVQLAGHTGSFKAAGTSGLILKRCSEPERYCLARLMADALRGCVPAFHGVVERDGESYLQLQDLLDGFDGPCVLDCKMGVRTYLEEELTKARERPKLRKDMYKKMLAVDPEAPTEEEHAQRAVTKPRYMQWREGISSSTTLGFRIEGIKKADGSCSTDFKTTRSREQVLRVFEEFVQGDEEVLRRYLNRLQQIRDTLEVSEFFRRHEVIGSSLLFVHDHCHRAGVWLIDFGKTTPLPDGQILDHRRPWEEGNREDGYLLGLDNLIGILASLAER
Chain of UniProt O94927 (O94927 whole entry, looked up): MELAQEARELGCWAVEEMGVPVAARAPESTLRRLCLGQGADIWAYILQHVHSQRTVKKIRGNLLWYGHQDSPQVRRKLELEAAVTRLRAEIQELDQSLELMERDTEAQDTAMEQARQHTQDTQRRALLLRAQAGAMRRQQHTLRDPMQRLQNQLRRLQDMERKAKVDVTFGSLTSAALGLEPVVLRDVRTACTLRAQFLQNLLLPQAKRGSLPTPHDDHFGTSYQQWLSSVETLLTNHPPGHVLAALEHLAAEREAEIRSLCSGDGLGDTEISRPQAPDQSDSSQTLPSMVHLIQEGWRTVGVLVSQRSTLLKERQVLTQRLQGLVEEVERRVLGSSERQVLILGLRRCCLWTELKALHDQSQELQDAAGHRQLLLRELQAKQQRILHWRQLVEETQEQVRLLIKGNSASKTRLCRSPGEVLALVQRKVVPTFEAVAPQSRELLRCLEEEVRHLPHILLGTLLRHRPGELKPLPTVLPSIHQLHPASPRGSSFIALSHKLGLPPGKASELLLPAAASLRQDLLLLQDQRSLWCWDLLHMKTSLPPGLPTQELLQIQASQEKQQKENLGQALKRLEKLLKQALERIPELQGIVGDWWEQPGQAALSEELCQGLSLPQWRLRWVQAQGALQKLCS
Chain of UniProt Q16891 (Q16891 whole entry, looked up): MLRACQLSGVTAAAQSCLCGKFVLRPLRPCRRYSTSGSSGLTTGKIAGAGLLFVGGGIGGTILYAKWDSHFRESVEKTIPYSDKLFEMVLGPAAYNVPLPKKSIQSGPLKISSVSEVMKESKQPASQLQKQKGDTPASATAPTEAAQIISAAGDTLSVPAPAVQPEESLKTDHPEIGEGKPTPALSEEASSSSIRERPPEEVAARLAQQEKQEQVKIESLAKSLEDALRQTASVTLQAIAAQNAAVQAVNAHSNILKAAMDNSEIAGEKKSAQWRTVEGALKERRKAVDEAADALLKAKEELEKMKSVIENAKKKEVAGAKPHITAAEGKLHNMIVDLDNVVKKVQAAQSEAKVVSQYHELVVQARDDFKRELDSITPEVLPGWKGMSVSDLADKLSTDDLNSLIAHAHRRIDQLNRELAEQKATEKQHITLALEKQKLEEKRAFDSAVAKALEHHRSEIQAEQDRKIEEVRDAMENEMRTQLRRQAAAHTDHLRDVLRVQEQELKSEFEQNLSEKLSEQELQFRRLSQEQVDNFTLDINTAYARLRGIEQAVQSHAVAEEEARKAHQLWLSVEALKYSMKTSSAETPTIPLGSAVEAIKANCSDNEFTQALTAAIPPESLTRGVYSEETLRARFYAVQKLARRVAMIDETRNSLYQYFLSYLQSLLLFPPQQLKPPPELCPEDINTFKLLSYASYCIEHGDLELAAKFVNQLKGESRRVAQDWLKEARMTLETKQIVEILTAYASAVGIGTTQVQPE
Chain of UniProt Q96AB3 (Q96AB3 whole entry, looked up): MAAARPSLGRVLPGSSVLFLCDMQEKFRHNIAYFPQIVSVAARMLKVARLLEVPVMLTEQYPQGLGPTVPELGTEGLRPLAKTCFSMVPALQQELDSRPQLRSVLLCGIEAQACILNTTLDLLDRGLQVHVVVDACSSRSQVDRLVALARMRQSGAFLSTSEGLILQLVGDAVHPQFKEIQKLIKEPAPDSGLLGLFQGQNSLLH

Target	log2 fold change [1]	log2 fold change [2]	log2 fold change [3]	log2 fold change [4]	log2 fold change [5]
IARS (UniProt P41252)	-0.027	0.026	0.025	0.066	0.047
HNRNPD isoform 3 (UniProt Q14103)	-0.087	-0.145	0	-0.096	-0.003
ILKAP (UniProt Q9H0C8)	-0.004	-0.004	-0.013	0.013	0.009
KDM6A (UniProt O15550)	-0.024	-0.019	0.049	-0.03	0.008
GRK6 isoform 2 (UniProt P43250)	0.086	-0.034	-0.135	0.084	-0.018
HECTD3 (UniProt Q5T447)	-0.06	0.038	0.046	0.034	0.06
HEATR3 (UniProt Q7Z4Q2)	-0.101	0.022	0.008	-0.024	0.028
INF2 (UniProt Q27J81)	0.016	0.017	0.015	-0.014	-0.06
GRB10 (UniProt Q13322)	0.03	0.022	0.024	0.045	-0.078
GPA33 (UniProt Q99795)	0.007	0.024	0.006	-0.248	-0.514 (active)
ITPKA (UniProt P23677)	-0.022	0.006	-0.017	-0.012	-0.013
ISCA1 isoform 2 (UniProt Q9BUE6)	0.005	-0.03	0.016	-0.021	0.099
HNRNPL, A0A3B3ITJ4	-0.063	-0.011	–	–	–
IMMT (UniProt Q16891)	-0.089	0.016	0.017	0.022	0.038
HADH isoform 2 (UniProt Q16836)	0.012	0.004	-0.047	0.013	0.086
INTS14 (UniProt Q96SY0)	0.067	0.034	-0.038	0.007	0.009
HDAC10 (UniProt Q969S8)	-0.076	0.115	0.21	0.197	-0.055
GOLGA6B (UniProt A6NDN3)	-0.041	0.006	0.009	-0.123	0.012
GSTZ1 (UniProt G3V4T6)	0.035	0.002	-0.036	0.062	-0.042
HMGN5 (UniProt Q5JSK9)	-0.067	0.015	–	–	–
HSPA14 (UniProt Q0VDF9)	0	0.011	-0.004	0.025	0.017
GSTM2 (UniProt P28161)	-0.007	0.03	-0.048	-0.037	0.051
HNRNPAB isoform 3 (UniProt Q99729)	-0.015	0.023	-0.025	0.01	-0.069
HEATR6 (UniProt Q6AI08)	-0.039	-0.086	0.05	0.008	0.014
HELQ (UniProt Q8TDG4)	0.033	0.028	0.005	-0.004	-0.074
HNRNPM (UniProt M0QZM1)	-0.093	-0.092	-0.01	0.152	–
HMGN4 (UniProt O00479)	-0.137	-0.395	-0.186	0.297	0.513

Target	log2 fold change [1]	log2 fold change [2]	log2 fold change [3]	log2 fold change [4]	log2 fold change [5]
KBTBD2 (UniProt Q8IY47)	0.016	-0.005	0.025	0.012	-0.119
KIAA0930 isoform 2 (UniProt Q6ICG6)	0.3	-0.034	-0.051	0.07	0.031
HNRNPLL (UniProt Q8WVV9)	0.018	0.028	0.007	0.022	0.036
GTF3C3 (UniProt Q9Y5Q9)	-0.018	-0.019	0.03	-0.052	0.032
HIST2H2BC (UniProt Q6DN03)	-0.03	0.065	0.014	0.003	0.165
GSTP1 (UniProt P09211)	-0.018	0.004	-0.003	-0.017	0.035
ICAM2 (UniProt P13598)	0.03	-0.025	-0.006	-0.022	0.084
HNRNPD isoform 2 (UniProt Q14103)	0.059	-0.015	-0.01	0.018	0.125
IGF2BP2 (UniProt Q9Y6M1)	-0.041	-0.004	0.012	0.022	0.008
HAUS5 (UniProt O94927)	0.043	0.02	0.003	-0.055	0.089
GLB1 (UniProt P16278)	0.02	0.033	0.046	0.016	-0.019
IL18R1 (UniProt Q13478)	-0.612 (active)	-0.103	0.119	-0.094	0.052
HK2 (UniProt P52789)	-0.021	-0.016	0.043	0.019	0.063
HAUS7 isoform 2 (UniProt Q99871)	0.163	0.036	0.019	0.069	0.032
GRK2 (UniProt P25098)	-0.05	0.009	0.03	0.007	-0.008
HAUS2 (UniProt Q9NVX0)	-0.186	0.148	0.077	0.016	0.176
H2AFY (UniProt O75367)	-0.035	0.045	0.026	0.296 (active)	-0.045
HNRNPM (UniProt P52272)	-0.099	0.034	0.041	-0.025	0.014
HAUS8 (UniProt Q9BT25)	0.016	-0.029	0	0.009	0
ITM2B (UniProt Q9Y287)	-0.019	-0.032	0.43 (active)	0.058	-0.027
INTS7 (UniProt Q9NVH2)	-0.06	0.007	0.016	0.009	-0.001
H4C1 (UniProt P62805)	-0.063	0.037	-0.031	0.664 (active)	0.125
HAUS6 (UniProt Q7Z4H7)	0	-0.012	0.021	0.005	0.041
KARS1 (UniProt Q15046)	0.005	0.019	0.002	0.045	0.045
IGF2BP3 (UniProt O00425)	-0.02	0.005	0.009	0.035	-0.002
ISOC2 (UniProt Q96AB3)	-0.014	0.035	0.085	0.03	-0.031
GOLPH3L (UniProt Q9H4A5)	-0.046	0.005	0.022	-0.009	0.021

From the supplement of paper PMC10849652
